# Screening data (PubChem)
# Yp Topo-I inh – Yersinia pestis topoisomerase I inhibitors, primary screen, biochemical, cleavage product accumulation, plate reader, single point. DNA topoisomerase I (Yersinia pestis CO92). Y. pestis Topo-I cleavage product accumulation. activity, % at 10 µM. AID 504884, 2011. 360,000 tested, 0.064% active; in the data active = activity above about 50%, passing the limit was not always enough; inconclusive = no clear call, values can overlap the other calls
# TcdB GH inh – TcdB glycohydrolase inhibitors, primary screen, biochemical, single point, plate reader | Toxin B (Clostridioides difficile), P18177 | TcdB glycohydrolase enzymatic assay | inhibition, % at 9.99 µM | 350,000 tested, 0.24% active; in the data active = inhibition above about 10%
# FadD28 binding – inhibitors of FadD28 bisubstrate probe binding, primary screen, biochemical, fluorescence polarization, single point; 360,000 tested, 0.22% active; inhibition, % at 12.5 µM; AID 588549, 2011; Mycobacterium tuberculosis FadD28 fatty-acid-AMP ligase; in the data active = inhibition above about 8.5%, passing the limit was not always enough; inconclusive = no clear call, values can overlap the other calls
# Vc quorum ag – inducers of Vibrio cholerae quorum light production without autoinducers, primary screen, BH1578 luxS cqsA deficient, single point; V. cholerae BH1578 lux reporter, luminescence, 6 h; activation, % at 18.7 µM; 350,000 tested, 0.16% active; AID 588436, 2011; in the data active = activation mostly above about 9.7%, no sharp cut-off; inconclusive = no clear call, values can overlap the other calls; inactive = mostly below about 3.7%
# BioA inh – M. tuberculosis BioA enzyme inhibitors, primary screen, biochemical, plate reader, single point, HTS | 7,8-diaminopelargonic acid synthase BioA (Mycobacterium tuberculosis) | purified M. tuberculosis BioA enzyme | inhibition, % at 9.99 µM | 360,000 tested, 0.096% active | AID 602481, 2012; in the data active = inhibition above about 40%; inconclusive = no clear call, values can overlap the other calls
# * marks the source's active call; other numbers are inactive results; i = inactive; ? = inconclusive; . = not tested or not shown; ! = not confirmed by another sample. Sampled rows, rich in hits. Any-hit rate of the full collection: about 0.58%.
SMILES,Yp Topo-I inh,TcdB GH inh,FadD28 binding,Vc quorum ag,BioA inh
CCn1c(SCC(=O)c2cc(C)ccc2C)nc2cc(S(=O)(=O)N3CCOCC3)ccc21,29.7,0.4,-3.0,-0.7,-0.1
COc1ccccc1OCCn1cc(/C=C(\C#N)C(=O)NCc2ccco2)c2ccccc21,12.9,.,-1.9,-0.2,-0.9
Cc1ccc(C)c2sc(NC(=O)c3ccc(N4C(=O)CCC4=O)cc3)nc12,-5.3,22.6*,-1.3,-0.6,0.1
Cc1noc(C)c1COC(=O)CCCOc1ccc(Cl)cc1Cl,61.4*,.,-1.0,-6.7,-1.3
CN(C)C(=O)C[C@H]1C=C[C@H](NC(=O)C2CC2)[C@@H](CO)O1,.,0.0,.,.,2.6
O=C(NCc1cccs1)C(Cc1ccccc1)NS(=O)(=O)c1cccs1 (stereo not given),15.6,.,1.3,i,0.2
O=C(O)c1ccc(N/N=C/c2ccc(-c3ccccc3)cc2)cc1,8.4,1.4,18.5*,i,.
CC(OC(=O)[C@@H](NC(=O)OCc1ccccc1)C(C)C)C(=O)Nc1ccc(N2CCOCC2)cc1 (stereo not given in full),-2.9,10.8*,1.1,i,-2.0
COc1ccc(CNC(=O)c2ccc(Cl)c(S(=O)(=O)N3CCCCCC3)c2)cc1,17.5,0.0,8.7*,-0.7,-0.8
CCN1CCN(C(=O)c2ccc(COc3cccc(Cl)c3)o2)CC1,9.1,0.1,-1.1,i,1.3
O=CN(c1ccccc1)c1ccc2ccccc2c1,11.7,13.0*,-0.9,-0.4,.
Cc1ccc(NC(=O)/C(=C\c2cccs2)NC(=O)c2ccccc2)cc1,2.4,.,-1.7,-2.6,.
Cc1ccc(S(=O)(=O)N2[C@@H](c3cccc(Cl)c3)C(C(=O)O)=CC[C@H]2c2cccc(Cl)c2)cc1,20.3,-0.3,13.5*,-0.2,2.8
Cc1ccc(CSCCNC(=O)c2ccc(N(C)S(=O)(=O)c3ccccc3)cc2)cc1,14.5,.,8.8*,-0.5,.
Cc1ccc(S(=O)(=O)Nc2ccc(O)c3ccccc23)c(C)c1,-7.6,0.3,54.6*,i,-0.8
O=C(Nc1ccccc1F)N1C[C@@H]2[C@H](c3ccccc31)[C@@H](CO)N2C(=O)Cc1ccccc1,.,-0.6,.,.,0.3
Cc1nc(S(=O)(=O)N(C)Cc2ccccc2)c(C#N)c(C)c1Cl,7.0,64.2*,-3.3,3.3,-0.4
C[C@H]1CN([C@@H](C)CO)C(=O)c2cc(C#CC3CCCC3)cnc2O[C@H]1CN(C)C(=O)Nc1ccccc1,.,1.1,.,.,0.9
Cc1ccc(C(=O)CNc2cccc(Cl)c2)cc1,65.1*,.,0.6,i,-1.3
O=C(CCN1CCCCC1)NCC[C@@H]1CC[C@@H](NC(=O)c2ccc(F)cc2)[C@@H](CO)O1,.,-0.1,.,.,-1.7
O=C(COc1ccc(Br)cc1)Nc1ccc(-c2nnc(-c3ccco3)o2)cc1,6.7,.,-4.5,-2.4,-1.1
O=C(CC1CC1)N1CC(=O)N2[C@H](C1)[C@@H](c1ccc(-c3ccccc3)cc1)[C@@H]2CO,.,-1.8,.,.,.
CCOc1cc(/C=C2/C(=O)NN(c3cccc(Cl)c3)C2=O)ccc1O,-8.9,-1.3,3.4,-0.2,-0.3
COc1cccc(C(=O)Nc2cc(C)on2)c1OC,6.2,1.0,0.2,-0.5,-1.8
NS(=O)(=O)c1ccc(-c2ccc(C=O)o2)cc1,2.4,-0.1,0.8,-0.2,.
SMILES,Yp Topo-I inh,TcdB GH inh,FadD28 binding,Vc quorum ag,BioA inh
COc1cc(NC(=O)c2ccccc2)c(OC)cc1NC(=O)CN1C(=O)NC2(CCCCC2)C1=O,-1.2,-0.5,-0.1,-2.6,1.0
O=C(NNc1ccc(-c2csnn2)cc1)c1cc(Cl)cc(Cl)c1,-4.4,17.8*,-1.2,-0.6,17.2
O=C(CNc1cccc(Cl)c1)c1ccc(Cl)cc1,-0.4,.,-2.2,-0.1,-1.1
CCNC(=S)N(Cc1ccc2c(c1)OCO2)C1CC(=O)N(c2ccc(OC)cc2)C1=O (stereo not given),-3.6,.,-2.6,50.0*,-1.6
O=C(C[C@@H]1C[C@H]2c3cc(NC(=O)c4cccnc4)ccc3O[C@H]2[C@@H](CO)O1)NCc1cccc(F)c1,.,0.0,.,.,27.3
CN(C)S(=O)(=O)c1cccc(NC(=O)COC(=O)/C=C/c2ccc(Br)o2)c1,13.6,0.5,-1.5,0.0,-1.2
COc1ccc2c3c([nH]c2c1)[C@@H](CO)N(C(=O)NC1CCCC1)CC31CCN(C(=O)Nc2cccc(F)c2)CC1,.,0.4,.,.,.
COc1ccccc1OCC(=O)Nc1ccc(-c2nnc(-c3ccco3)o2)cc1,4.1,11.9*,-0.8,-0.3,-0.2
C[C@H](CO)N1C[C@H](C)[C@@H](CN(C)C(=O)Nc2ccc(C(F)(F)F)cc2)Oc2c(NS(=O)(=O)c3ccccc3)cccc2C1=O,3.9,10.3*!,2.3,i,1.4
Cc1ccc2c(C)c3ccc4ccccc4c3c[n+]2c1,-33.0,11.5*,-3.8,.,.
O=C(COC(=O)c1ccc(Cl)c(S(=O)(=O)N2CCCCCC2)c1)Nc1ccccc1,13.5,1.2,61.9*,-0.2,.
CCCN1[C@@H]2c3ccc(-c4ccc(F)cc4)c(=O)n3C[C@H]1[C@H](CO)[C@H]2C(=O)NCC,.,0.7,.,.,.
Cc1ccc(C)c2c1cc(C)c1nnc(SCC(=O)NCc3ccc4c(c3)OCO4)n12,23.9,10.1*,-4.4,-0.3,.
COc1cc(/C=N/NC(=O)C2(O)c3ccccc3-c3ccccc32)ccc1O,-4.9,10.1*,-2.1,-0.1,0.2
CN(c1ccccc1)S(=O)(=O)c1ccc2ccccc2c1,-2.2,0.6,1.0,-0.3,-0.1
COCC(=O)N(C)C[C@@H]1Oc2ncc(C#CCC3CCCC3)cc2C(=O)N([C@H](C)CO)C[C@H]1C,.,-6.3,.,.,2.5
CN(C)C/C=C/C(=O)Nc1cccc(-c2c[nH]c3ncnc(Oc4ccc(NC(=O)CC(=O)Nc5ccc(F)cc5)cc4F)c23)c1,-9.5,.,18.6*,i,-1.5
O=C(Nc1ccc(-c2csnn2)cc1)C1CC1,-7.0,0.1,-1.3,-0.7,.
Cc1noc(C)c1NC(=O)N(C)C[C@@H]1Oc2ccc(NC(=O)C3CCCCC3)cc2C(=O)N([C@@H](C)CO)C[C@H]1C,-6.1,12.5*!,-0.9,i,9.2
N#CCCN(C(=O)COC(=O)c1cc(=O)c2ccccc2o1)c1ccccc1,1.8,10.0*,-3.5,-0.6,-0.8
CC(C)S(=O)(=O)c1nsc2nc(=O)c(/C=C3\C=Nc4ccccc43)c(N)n12,3.7,0.1,30.0*,-0.3,0.9
CC(C)NC(=O)N(C)C[C@@H]1Oc2cc(C#C[C@H](C)O)ccc2S(=O)(=O)N([C@@H](C)CO)C[C@@H]1C,.,0.3,.,.,-4.2
COc1ccc(COC[C@@]23Oc4ccccc4[C@@H](NC(=O)N2C)[C@H]3CO)cc1,.,0.4,.,.,-0.8
O=C(/C=C/c1ccc(O)cc1)c1ccccc1,-1.9,15.2*,-3.8,-0.5,.
CCC(=O)Nc1ccc2c(c1)OC[C@H](C)N(C(=O)Cc1ccccn1)C[C@H](C)[C@@H](OC)CN(C)C2=O,.,-0.3,.,.,1.2
